Where a name gives a salt, the structure may show the parent alone.

This note sets out measurements from the supplement of paper PMC6124720.
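Further: biolog Phenotype Microarray plates PM21–25, OD595 followed daily over 11 days, growth curves converted to index, mean of two independent experiments.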

In this assay the test system is Pseudogymnoascus destructans 20631-21. Description: growth activity index (DuctApe, 0 = no growth, 9 = maximal growth) (index 0-9); higher = more fungal growth (less inhibition), active = 0 or less; extreme values may be limits of the assay. Particulars: concentration level (1-4, increasing; Biolog proprietary): 1; temperature: 13 °C; YPD.
`O.O=S(=O)([O-])[O-].O=S(=O)([O-])[O-].O=S(=O)([O-])[O-].[Al+3].[Al+3]` [Aluminum sulfate] (Biolog plate: PM24): the growth activity index is 2 (inactive).
With `N=C(N)N` [Guanidine hydrochloride] (Biolog plate: PM21) the figure was 5.25 (inactive).
With `N=C(N)c1ccc(OCCCCCOc2ccc(C(=N)N)cc2)cc1` [Pentamidine Isethionate] (Biolog plate: PM24) the figure was 0.333 (inactive); with `O=C(O)CN(CCN(CC(=O)O)CC(=O)O)CC(=O)O` (Biolog plate: PM21), 5 (inactive).
Regarding `CC(CN1c2ccccc2Sc2ccccc21)N(C)C` (stereo not given) [Promethazine] (Biolog plate: PM21), the growth activity index was 4.75 (inactive).
For `O=P(O)(O)OP(=O)(O)O` [Sodium pyrophosphate] (Biolog plate: PM24) the value was 5.67 (inactive).
For `Clc1ccc(COC(Cn2ccnc2)c2ccc(Cl)cc2Cl)c(Cl)c1` (stereo not given) [Miconazole Nitrate] (Biolog plate: PM24) the value was 4.67 (inactive).
For `O=c1[nH]c(=O)n([C@H]2C[C@H](O)[C@@H](CO)O2)cc1F` [Fluorodeoxyuridine] (Biolog plate: PM25) the value was 4.67 (inactive); for `CCCCCCCCCCCC[N+](C)(C)CCOc1ccccc1` [Domiphen bromide] (Biolog plate: PM21), 4 (inactive); for `CN[C@@H]1[C@@H](O[C@H]2O[C@H](CO)[C@@H](N)[C@H](O)[C@H]2O)OC2C[C@@H](N)[C@@H](O[C@H]3[C@H](O)[C@@H](O)[C@H](N)C[C@@H]3N)OC2[C@@H]1O` (stereo not given in full) [Apramycin] (Biolog plate: PM24), 5 (inactive).
`NO` [Hydroxylamine] (Biolog plate: PM23): the growth activity index is 4 (inactive).
For `CO/N=C(\C(=O)N[C@@H]1C(=O)N2C(C(=O)O)=C(CSc3nc(=O)c(O)nn3C)CS[C@H]12)c1csc(N)n1` [Ceftriaxone] (Biolog plate: PM22) the value was 2 (inactive).
For `NC[C@H]1O[C@H](O[C@H]2[C@H](O)[C@@H](O[C@H]3O[C@H](CO)[C@@H](O)[C@H](N)[C@H]3O)[C@H](N)C[C@@H]2N)[C@H](O)[C@@H](O)[C@@H]1O` [Kanamycin] (Biolog plate: PM25) the value was 5 (inactive); for `OCC1OC(O)CC(O)C1O` [2-Deoxy-D-glucose] (Biolog plate: PM23), 4.67 (inactive).
For `CCCCCCCC(=O)[O-].[Na+]` [Sodium Caprylate] (Biolog plate: PM23) the value was 1 (inactive); for `[Cl][Co][Cl]` [Cobalt (II) chloride] (Biolog plate: PM23), 3.33 (inactive); for `O=S(=O)([O-])[O-].[Cu+2]` [Copper (II) sulfate] (Biolog plate: PM21), 6 (inactive).
Regarding `C=C(CC[C@]12O[C@H](C(=O)O)[C@@](O)(C(=O)O)[C@](C(=O)O)(O1)[C@H](OC(=O)/C=C/[C@@H](C)C[C@@H](C)CC)[C@H]2O)[C@@H](OC(C)=O)[C@H](C)Cc1ccccc1` [Zaragozic acid A] (Biolog plate: PM24), the growth activity index is 5.67 (inactive).
For `c1ccc(-c2nn(-c3ccccc3)[n+](-c3cccc4ccccc34)n2)cc1` [Tetrazolium violet] (Biolog plate: PM25) the value was 4.33 (inactive); for `[Cl-].[Li+]` [Lithium chloride] (Biolog plate: PM22), 0 (active).
For `Nc1c2ccccc2nc2ccccc12` [9-Aminoacridine] (Biolog plate: PM24) the value was 5 (inactive); for `O=S(O)(O)=S` [Sodium Thiosulfate] (Biolog plate: PM23), 5 (inactive); for `[Cl][Cu][Cl]` [Cupric chloride] (Biolog plate: PM23), 4.33 (inactive).
With `CSc1ccc2c(c1)N(CCC1CCCCN1C)c1ccccc1S2` (stereo not given) [Thioridazine] (Biolog plate: PM24), the growth activity index was 3.33 (inactive).
With `O.O.O.O.O.O.[Cl-].[Cl-].[Mg+2]` [Magnesium chloride] (Biolog plate: PM21) the figure was 4 (inactive).
With `NC(N)=S` [Thiourea] (Biolog plate: PM21) the figure was 2 (inactive); with `CN1CCN(CCCN2c3ccccc3Sc3ccc(C(F)(F)F)cc32)CC1` [Trifluoperazine] (Biolog plate: PM21), 0 (active).
For `Nc1[nH]c(=O)ncc1F` [5-Fluorocytosine] (Biolog plate: PM25) the value was 5 (inactive); for `NCC(=O)NO` [Glycine hydroxamate] (Biolog plate: PM22), 5 (inactive).
Regarding `O=NO` [Sodium Nitrite] (Biolog plate: PM23), the growth activity index was 4.33 (inactive).
With `O=C(O)/C=C/c1ccccc1` [Cinnamic acid] (Biolog plate: PM25) the figure was 5 (inactive); with `O=C(O)CC(O)C(=O)O` (stereo not given) [Malic acid] (Biolog plate: PM25), 4 (inactive); with `CN(C)[C@@H]1C(O)=C(C(N)=O)C(=O)[C@@]2(O)C(O)=C3C(=O)c4c(O)ccc(Cl)c4[C@@](C)(O)[C@H]3C[C@@H]12` [Chlortetracycline] (Biolog plate: PM24), 5.67 (inactive).
As for `CC(=O)OCC1=C(C(=O)O)N2C(=O)[C@@H](NC(=O)Cc3cccs3)[C@H]2SC1` [Cephalotin] (Biolog plate: PM22), the growth activity index is 5.67 (inactive).
For `NC(CO)C(=O)NO` (racemic) [DL-Serine hydroxamate] (Biolog plate: PM22) the value was 4.33 (inactive); for `NC[C@H]1O[C@H](O[C@H]2[C@H](O)[C@@H](O[C@H]3O[C@H](CO)[C@@H](O)[C@H](N)[C@H]3O)[C@H](N)C[C@@H]2N)[C@H](N)C[C@@H]1O` [Tobramycin] (Biolog plate: PM25), 5 (inactive).
For `NCC(=O)O` [Glycine hydrochloride] (Biolog plate: PM23) the value was 5 (inactive); for `C[C@H]1c2cccc(O)c2C(=O)C2=C(O)[C@]3(O)C(=O)C(C(N)=O)=C(O)[C@@H](N(C)C)[C@@H]3[C@@H](O)[C@@H]21` [Doxycycline] (Biolog plate: PM23), 4.67 (inactive).
For `O=c1[nH]cc(F)c(=O)[nH]1` [5-Fluorouracil] (Biolog plate: PM25), the growth activity index is 4.67 (inactive).
`On1ccccc1=S` [1-Hydroxypyridine-2-thione (pyrithione)] (Biolog plate: PM21): the growth activity index is 5.25 (inactive).
